{"source": "the supplement of paper PMC10121225", "note": "Where a name gives a salt, the structure may show the parent alone.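 Further: immunostained co-cultures imaged by high-content microscopy, Z-score per plate against mean and SD of 0.1% DMSO wells, compounds added on differentiation day 18, analysed day 21.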"}
{"system": "hN + hpA co-culture (H1 iNGN2 human neurons + human primary astrocytes)", "assay": "presynaptic density (SYNAPSIN1 puncta per MAP2 neurite area), Z-score vs DMSO controls; higher = more presynaptic puncta (synapse-promoting)", "settings": "3 µM; 72 h"}
{"smiles": "CCn1c(N)c(C(=O)NC)c(=O)c2ccc(C#CC(C)(O)COC)nc21", "note": "(centres undefined)", "presynaptic density (Z-score)": 0.325}
{"smiles": "C=CCNC1=C2C[C@@H](C)C[C@H](OC)[C@H](O)[C@@H](C)/C=C(\\C)[C@H](OC(N)=O)[C@@H](OC)/C=C\\C=C(/C)C(=O)NC(=CC1=O)C2=O", "note": "[17-AAG (Tanespimycin)]", "presynaptic density (Z-score)": 0.868}
{"smiles": "Oc1ncnc2[nH]ncc12", "note": "[Allopurinol]", "presynaptic density (Z-score)": -0.774}
{"smiles": "C[S+]([O-])c1ccc(-c2nc(-c3ccc(F)cc3)c(-c3ccncc3)[nH]2)cc1", "note": "(centres undefined)", "presynaptic density (Z-score)": -1.11}
{"smiles": "CC(C)c1ccc(NC(=O)Cn2cnc3c2c(=O)n(C)c(=O)n3C)cc1", "presynaptic density (Z-score)": -0.215}
{"smiles": "Cc1ccc(S(=O)(=O)NC(=O)NN2CC3CCCC3C2)cc1", "note": "(centres undefined)", "presynaptic density (Z-score)": 0.0878}
{"smiles": "CC(=O)O[C@]1(C(C)=O)CC[C@H]2[C@@H]3C=C(Cl)C4=CC(=O)[C@@H]5C[C@@H]5[C@]4(C)[C@H]3CC[C@@]21C", "note": "[Cyproterone acetate]", "presynaptic density (Z-score)": -0.989}
{"smiles": "NC(=O)C1CCCc2c1[nH]c1ccc(Cl)cc21", "note": "(centres undefined) [6-Chloro-2,3,4,9-tetrahydro-1H-carbazole-1-carboxamide]", "presynaptic density (Z-score)": 0.159}
{"smiles": "Cc1cn(-c2cc(NC(=O)c3ccc(C)c(Nc4nccc(-c5cccnc5)n4)c3)cc(C(F)(F)F)c2)cn1", "note": "[Nilotinib (AMN 107 or Tasigna)]", "presynaptic density (Z-score)": -1.02}
{"smiles": "Cc1cc(C(C)(C)C)c(O)c(C)c1CC1=NCCN1", "note": "[Oxymetazoline HCl]", "presynaptic density (Z-score)": -0.235}
{"smiles": "C#CCC(Cc1cnc2nc(N)nc(N)c2n1)c1ccc(C(=O)N[C@@H](CCC(=O)O)C(=O)O)cc1", "note": "(some centres undefined) [Pralatrexate]", "presynaptic density (Z-score)": 0.0678}
{"smiles": "COc1cc(OC)c(/C=C/S(=O)(=O)Cc2ccc(OC)c(NCC(=O)O)c2)c(OC)c1", "presynaptic density (Z-score)": -3.31}
{"smiles": "CC(C)(F)C[C@H](N[C@@H](c1ccc(-c2ccc(S(C)(=O)=O)cc2)cc1)C(F)(F)F)C(=O)NC1(C#N)CC1", "note": "[Odanacatib (MK-0822)]", "presynaptic density (Z-score)": -0.252}
{"smiles": "C#Cc1cccc(Nc2ncnc3cc(OCCOC)c(OCCO)cc23)c1", "presynaptic density (Z-score)": -0.577}
{"smiles": "O=C(NCCN1CCOCC1)c1ccc(Cl)cc1", "presynaptic density (Z-score)": 0.253}
{"smiles": "O=C(Nc1cccc(Nc2ncc(Br)c(NCCc3cnc[nH]3)n2)c1)N1CCCC1", "presynaptic density (Z-score)": -0.439}
{"smiles": "CN(C)Cc1ccc(-c2nc3cccc4c3n2CCNC4=O)cc1", "presynaptic density (Z-score)": -0.178}
{"smiles": "CCOC(=O)c1ccc(N2NC(=O)C(=Cc3ccc([N+](=O)[O-])o3)C2=O)cc1", "presynaptic density (Z-score)": 0.0787}
{"smiles": "C[C@@H](O[C@H]1OCCN(Cc2n[nH]c(=O)[nH]2)[C@H]1c1ccc(F)cc1)c1cc(C(F)(F)F)cc(C(F)(F)F)c1", "note": "[Aprepitant]", "presynaptic density (Z-score)": 0.895}
{"smiles": "NCc1c[nH]c(=S)n1C1CCc2c(F)cc(F)cc2C1", "note": "[(R)-Nepicastat HCl]", "presynaptic density (Z-score)": 0.738}
{"smiles": "NC(=O)N1c2ccccc2CC(=O)c2ccccc21", "presynaptic density (Z-score)": 0.372}
{"smiles": "CC(C)(C)n1nc(-c2ccc(Cl)cc2)c2c(N)ncnc21", "presynaptic density (Z-score)": 0.793}
{"smiles": "N#Cc1ccc(C(c2ccc(C#N)cc2)n2cncn2)cc1", "presynaptic density (Z-score)": 0.0621}
{"smiles": "CC(C)OC(=O)C1=CN(C(=O)c2ccc(F)c(F)c2)CC(C)(C)c2c1[nH]c1ccccc21", "presynaptic density (Z-score)": -0.269}
{"smiles": "Cc1[nH]c2ccccc2c1C1=C(NCCc2ccc(F)cc2)C(=O)N(C)C1=O", "presynaptic density (Z-score)": -0.562}
{"smiles": "COc1cc2nc(N3CCN(C(=O)C4COc5ccccc5O4)CC3)nc(N)c2cc1OC", "note": "(centres undefined) [Doxazosin mesylate]", "presynaptic density (Z-score)": 0.0192}
{"smiles": "Nc1cccc2c1CN(C1CCC(=O)NC1=O)C2=O", "note": "(centres undefined) [Lenalidomide]", "presynaptic density (Z-score)": 1.39}
{"smiles": "C[C@]12CC[C@@H]3c4ccc(O)cc4C[C@@H](CCCCCCCCC[S+]([O-])CCCC(F)(F)C(F)(F)F)[C@H]3[C@@H]1CC[C@@H]2O", "note": "(some centres undefined) [Fulvestrant]", "presynaptic density (Z-score)": -0.41}
{"smiles": "NCC(=O)Nc1ccc(-n2nc(C(F)(F)F)cc2-c2ccc3c(ccc4ccccc43)c2)cc1", "presynaptic density (Z-score)": -0.52}
{"smiles": "COCCOc1ccc2c(c1)ncn2-c1ccc2cccc(N3CCC(N)CC3)c2n1", "presynaptic density (Z-score)": -0.271}
{"smiles": "CCN(CC)C(=O)/C(C#N)=C/c1cc(O)c(O)c([N+](=O)[O-])c1", "note": "[Entacapone]", "presynaptic density (Z-score)": 0.44}
{"smiles": "O=C(O)CCc1ccc(NCc2cccc(Oc3ccccc3)c2)cc1", "note": "[4-[[(3-Phenoxyphenyl)methyl]amino]benzenepropanoic acid]", "presynaptic density (Z-score)": -0.812}
{"smiles": "CCN[C@H]1CN(CCCOC)S(=O)(=O)c2sc(S(N)(=O)=O)cc21", "note": "[Brinzolamide]", "presynaptic density (Z-score)": -0.474}
{"smiles": "Cc1ccc(S(=O)(=O)n2c(N)nc3ccccc32)cc1", "note": "[ML130 (Nodinitib-1)]", "presynaptic density (Z-score)": 0.396}
{"smiles": "Cn1cnc2c(F)c(Nc3ccc(Br)cc3Cl)c(C(=O)NOCCO)cc21", "presynaptic density (Z-score)": 0.953}
{"smiles": "C[C@@H](NCCCc1cccc(C(F)(F)F)c1)c1cccc2ccccc12", "note": "[Cinacalcet HCl]", "presynaptic density (Z-score)": -1.05}
{"smiles": "O=[N+]([O-])c1ccc2c(c1)S(=O)(=O)C=C2", "note": "[6-Nitrobenzo[b]thiophene 1,1-dioxide]", "presynaptic density (Z-score)": 0.915}
{"smiles": "CCN(CC)CCCC(C)Nc1nc(C)cc(Nc2ccc3nc(C)cc(N)c3c2)n1", "note": "(centres undefined)", "presynaptic density (Z-score)": -0.607}
{"smiles": "Nc1ncnc2c1c(-c1cccc(OCc3ccccc3)c1)cn2C1CC(CN2CCCC2)C1", "note": "(centres undefined)", "presynaptic density (Z-score)": -1.9}
